Among the data in ChEMBL document CHEMBL3988442, “University of Dundee, Small-Polar-MMV Screening Library” (2021) are Percent Effect values, retold here.

For part of these data: Potency and affinity values are given separately.

Design in all cases: scale not given: direction of the effect not stated beside the values
Assay [1] deals with Protein translocase subunit SecA (Escherichia coli (strain K12)) (UniProt P10408). The assay is described as follows: Assay to Identify E. coli SecA ATPase Inhibitors. The class given is functional. The settings on record: 30 µM.
Assay [2] deals with T1, Ubiquitin-activating enzyme e1, putative (Leishmania donovani (strain BPK282A1)) (UniProt E9BSI1).
T1 sequence (whole entry): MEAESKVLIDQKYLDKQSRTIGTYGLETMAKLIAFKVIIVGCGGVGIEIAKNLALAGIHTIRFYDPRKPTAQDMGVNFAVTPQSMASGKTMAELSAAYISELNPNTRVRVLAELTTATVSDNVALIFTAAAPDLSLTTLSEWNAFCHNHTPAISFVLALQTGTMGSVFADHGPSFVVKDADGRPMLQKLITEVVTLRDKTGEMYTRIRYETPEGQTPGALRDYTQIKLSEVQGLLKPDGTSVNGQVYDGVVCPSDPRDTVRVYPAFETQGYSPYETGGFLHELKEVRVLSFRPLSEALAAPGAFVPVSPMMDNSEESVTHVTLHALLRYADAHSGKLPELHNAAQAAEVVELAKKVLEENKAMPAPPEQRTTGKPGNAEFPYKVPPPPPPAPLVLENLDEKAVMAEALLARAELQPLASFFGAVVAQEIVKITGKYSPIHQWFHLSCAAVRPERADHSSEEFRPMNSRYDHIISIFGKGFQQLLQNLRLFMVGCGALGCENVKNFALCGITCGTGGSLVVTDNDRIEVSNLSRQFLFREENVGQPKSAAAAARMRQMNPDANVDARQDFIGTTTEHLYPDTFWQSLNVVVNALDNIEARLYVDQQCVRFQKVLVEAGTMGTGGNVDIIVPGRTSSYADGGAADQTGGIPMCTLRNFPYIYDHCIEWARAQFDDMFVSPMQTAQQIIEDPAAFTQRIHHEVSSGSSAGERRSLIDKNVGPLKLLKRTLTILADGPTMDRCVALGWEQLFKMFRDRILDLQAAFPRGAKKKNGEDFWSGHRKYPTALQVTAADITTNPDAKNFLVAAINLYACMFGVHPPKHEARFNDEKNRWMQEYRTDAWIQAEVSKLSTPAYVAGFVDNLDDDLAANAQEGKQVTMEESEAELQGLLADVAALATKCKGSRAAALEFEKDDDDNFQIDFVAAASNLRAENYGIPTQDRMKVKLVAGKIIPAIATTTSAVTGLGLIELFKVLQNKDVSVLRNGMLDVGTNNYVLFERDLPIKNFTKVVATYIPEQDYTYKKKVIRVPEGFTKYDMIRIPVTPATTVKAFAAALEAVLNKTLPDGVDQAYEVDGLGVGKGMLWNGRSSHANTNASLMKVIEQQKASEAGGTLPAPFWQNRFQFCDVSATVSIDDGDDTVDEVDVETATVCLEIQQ
The assay is described as follows: Leishmania donovani Ubiquitin Activating Enzyme (LdE1). Type of assay: functional. The settings on record: 30 µM.

In assay [3] the target is Sialic acid-binding Ig-like lectin 9 (Homo sapiens) (UniProt Q9Y336). Nature of the assay: Hs-Siglec9 ALPHAscreen SOP 20170721. The settings on record: 10 µM. For orientation: Bead proximity is the source of the signal in Alpha formats.
A further assay concerns Trypanosoma cruzi. Nature of the assay: Trypanosoma cruzi phosphomannomutase and mannose-1-phosphate guanylyltransferase assay. The class given is functional. The settings on record: 10 µM.
In assay [4] the target is T2, Arginase-2, mitochondrial (Homo sapiens) (UniProt P78540).
T2 sequence (whole entry): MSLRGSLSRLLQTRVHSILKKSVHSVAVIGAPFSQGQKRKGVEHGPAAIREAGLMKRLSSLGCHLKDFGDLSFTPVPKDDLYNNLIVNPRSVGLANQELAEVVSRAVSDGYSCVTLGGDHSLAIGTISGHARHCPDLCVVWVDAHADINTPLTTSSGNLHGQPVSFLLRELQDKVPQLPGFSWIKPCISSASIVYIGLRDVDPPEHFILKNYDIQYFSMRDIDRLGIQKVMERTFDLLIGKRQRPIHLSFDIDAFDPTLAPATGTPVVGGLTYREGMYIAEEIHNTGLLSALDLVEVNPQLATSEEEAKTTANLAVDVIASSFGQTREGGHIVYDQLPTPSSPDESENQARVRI
Nature of the assay: in vitro enzyme assay to detect the production of urea directly proportional to the activity of Arginase II. Also: in the data most compounds retested in dose-response had high values. The settings on record: 33.3 µM. The class given is functional.

The target of assay [5] is T3, Proteasome subunit beta (Trypanosoma cruzi) (UniProt O96673).
T3 sequence (whole entry): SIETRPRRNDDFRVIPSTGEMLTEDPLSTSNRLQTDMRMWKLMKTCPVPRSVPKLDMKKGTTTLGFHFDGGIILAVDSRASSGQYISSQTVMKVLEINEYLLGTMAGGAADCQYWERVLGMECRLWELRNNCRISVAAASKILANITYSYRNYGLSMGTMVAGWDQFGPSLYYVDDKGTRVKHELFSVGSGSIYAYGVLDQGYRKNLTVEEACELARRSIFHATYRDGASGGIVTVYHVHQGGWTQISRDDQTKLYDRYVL
The assay is described as follows: Trypanosoma cruzi proteasome chymotrypsin-like activity (TcProtChymo) assay. Also: in the data most compounds retested in dose-response had high values. The settings on record: 9.37 µM. Type of assay: functional.

The species entered for another assay is Homo sapiens. Nature of the assay: To identify inhibition of the IFN signalling (Jak-Stat) pathway via expression of an eGFP reporter gene under the control of an IFN-stimulated response element (ISRE) containing MxA promoter. The settings on record: 30 µM. The class given is functional. (In general: A reporter such as luciferase makes a cellular process visible.)

The target in assay [6] is T4, Tyrosyl-tRNA synthetase, putative (Trypanosoma cruzi (strain CL Brener)) (UniProt Q4DSP6).
T4 sequence (whole entry): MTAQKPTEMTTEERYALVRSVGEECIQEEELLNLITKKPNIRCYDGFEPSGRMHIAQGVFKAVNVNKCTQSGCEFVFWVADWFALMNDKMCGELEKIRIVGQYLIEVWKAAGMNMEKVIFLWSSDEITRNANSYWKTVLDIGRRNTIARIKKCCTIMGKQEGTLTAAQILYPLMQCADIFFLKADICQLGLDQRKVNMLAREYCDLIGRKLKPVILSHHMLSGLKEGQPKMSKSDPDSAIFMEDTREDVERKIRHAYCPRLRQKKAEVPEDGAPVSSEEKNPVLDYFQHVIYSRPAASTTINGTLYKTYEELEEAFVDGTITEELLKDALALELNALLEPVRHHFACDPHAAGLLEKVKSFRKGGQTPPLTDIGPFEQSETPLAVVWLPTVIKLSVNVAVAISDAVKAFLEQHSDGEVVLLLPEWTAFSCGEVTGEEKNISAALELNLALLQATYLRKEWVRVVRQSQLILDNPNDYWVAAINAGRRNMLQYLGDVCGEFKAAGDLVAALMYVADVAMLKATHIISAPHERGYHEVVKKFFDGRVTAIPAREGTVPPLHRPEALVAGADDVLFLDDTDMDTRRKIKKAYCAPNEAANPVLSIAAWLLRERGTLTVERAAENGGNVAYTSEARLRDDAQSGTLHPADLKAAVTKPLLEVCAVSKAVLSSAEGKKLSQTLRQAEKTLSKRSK
The assay is described as follows: Trypanosoma cruzi tyrosyl tRNA synthetase (TcYRS) _High Tyrosine SOP. Also: in the data most compounds retested in dose-response had high values. The class given is functional. The settings on record: 30 µM.

The target of assay [7] is T4, Tyrosyl-tRNA synthetase, putative (Trypanosoma cruzi (strain CL Brener)). Nature of the assay: Trypanosoma cruzi tyrosyl tRNA synthetase (TcYRS) SOP. Type of assay: functional. The settings on record: 30 µM.
Assay [8] addresses Chromo domain-containing protein 1 (Saccharomyces cerevisiae (strain ATCC 204508 / S288c) (Baker's yeast)) (UniProt P32657). The assay is described as follows: ScCHD-1 Enzyme Inhibition Assay. Also: in the data most compounds retested in dose-response had high values. Type of assay: functional. The settings on record: 30 µM.

Chain of Chromo domain-containing protein 1 (Saccharomyces cerevisiae (strain ATCC 204508 / S288c) (Baker's yeast)) (P32657 whole entry, the tested form may be a part): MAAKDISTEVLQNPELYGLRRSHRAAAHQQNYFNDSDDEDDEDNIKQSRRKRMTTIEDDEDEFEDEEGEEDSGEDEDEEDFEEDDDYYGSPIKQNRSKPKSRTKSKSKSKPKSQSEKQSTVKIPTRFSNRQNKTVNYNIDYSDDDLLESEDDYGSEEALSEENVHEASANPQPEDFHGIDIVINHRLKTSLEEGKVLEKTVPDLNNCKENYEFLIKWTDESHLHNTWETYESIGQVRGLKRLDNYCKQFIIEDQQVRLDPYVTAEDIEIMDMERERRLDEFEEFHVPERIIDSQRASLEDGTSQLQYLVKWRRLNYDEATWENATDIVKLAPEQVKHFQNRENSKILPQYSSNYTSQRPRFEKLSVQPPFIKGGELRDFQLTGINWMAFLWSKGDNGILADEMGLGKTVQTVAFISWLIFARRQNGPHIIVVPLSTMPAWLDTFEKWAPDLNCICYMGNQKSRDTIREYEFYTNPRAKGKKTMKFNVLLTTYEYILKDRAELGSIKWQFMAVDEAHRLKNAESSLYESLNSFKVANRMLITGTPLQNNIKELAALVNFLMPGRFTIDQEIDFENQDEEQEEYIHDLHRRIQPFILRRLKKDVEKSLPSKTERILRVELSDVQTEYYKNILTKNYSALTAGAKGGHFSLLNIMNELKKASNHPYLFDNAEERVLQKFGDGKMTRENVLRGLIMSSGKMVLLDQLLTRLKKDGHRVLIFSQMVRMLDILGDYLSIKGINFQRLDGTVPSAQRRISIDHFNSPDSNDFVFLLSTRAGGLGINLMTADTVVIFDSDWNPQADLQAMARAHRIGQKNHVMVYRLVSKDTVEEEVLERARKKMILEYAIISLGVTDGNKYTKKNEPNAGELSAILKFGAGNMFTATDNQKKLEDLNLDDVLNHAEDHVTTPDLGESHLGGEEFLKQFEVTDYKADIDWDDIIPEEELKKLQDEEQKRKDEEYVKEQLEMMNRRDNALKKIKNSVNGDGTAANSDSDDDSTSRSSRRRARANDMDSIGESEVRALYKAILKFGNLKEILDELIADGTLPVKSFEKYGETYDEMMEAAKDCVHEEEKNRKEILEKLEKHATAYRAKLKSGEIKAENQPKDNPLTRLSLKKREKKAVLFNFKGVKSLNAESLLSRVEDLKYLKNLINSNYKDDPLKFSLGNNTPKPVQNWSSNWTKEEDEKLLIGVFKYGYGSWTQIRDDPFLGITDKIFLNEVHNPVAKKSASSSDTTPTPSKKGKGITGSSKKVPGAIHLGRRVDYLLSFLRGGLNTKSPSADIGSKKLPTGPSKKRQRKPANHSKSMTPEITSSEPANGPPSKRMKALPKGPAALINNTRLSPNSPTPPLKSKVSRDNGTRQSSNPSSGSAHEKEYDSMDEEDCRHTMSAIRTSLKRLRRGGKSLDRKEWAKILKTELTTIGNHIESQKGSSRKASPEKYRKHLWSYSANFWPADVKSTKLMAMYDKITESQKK
Chain of Sialic acid-binding Ig-like lectin 9 (Homo sapiens) (Q9Y336 whole entry): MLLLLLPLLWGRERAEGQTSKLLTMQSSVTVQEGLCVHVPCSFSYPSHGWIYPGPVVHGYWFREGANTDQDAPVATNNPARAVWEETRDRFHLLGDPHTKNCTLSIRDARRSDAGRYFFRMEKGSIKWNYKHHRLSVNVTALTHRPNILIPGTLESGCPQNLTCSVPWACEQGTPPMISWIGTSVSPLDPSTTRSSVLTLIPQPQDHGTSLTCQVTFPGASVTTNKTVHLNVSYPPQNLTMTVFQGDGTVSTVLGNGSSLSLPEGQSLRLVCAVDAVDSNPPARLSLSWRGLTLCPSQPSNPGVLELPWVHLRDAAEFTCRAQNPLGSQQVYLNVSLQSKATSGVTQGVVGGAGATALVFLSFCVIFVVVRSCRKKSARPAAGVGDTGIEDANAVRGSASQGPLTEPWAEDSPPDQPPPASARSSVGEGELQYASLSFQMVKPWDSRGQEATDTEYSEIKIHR
Chain of Protein translocase subunit SecA (Escherichia coli (strain K12)) (P10408 whole entry): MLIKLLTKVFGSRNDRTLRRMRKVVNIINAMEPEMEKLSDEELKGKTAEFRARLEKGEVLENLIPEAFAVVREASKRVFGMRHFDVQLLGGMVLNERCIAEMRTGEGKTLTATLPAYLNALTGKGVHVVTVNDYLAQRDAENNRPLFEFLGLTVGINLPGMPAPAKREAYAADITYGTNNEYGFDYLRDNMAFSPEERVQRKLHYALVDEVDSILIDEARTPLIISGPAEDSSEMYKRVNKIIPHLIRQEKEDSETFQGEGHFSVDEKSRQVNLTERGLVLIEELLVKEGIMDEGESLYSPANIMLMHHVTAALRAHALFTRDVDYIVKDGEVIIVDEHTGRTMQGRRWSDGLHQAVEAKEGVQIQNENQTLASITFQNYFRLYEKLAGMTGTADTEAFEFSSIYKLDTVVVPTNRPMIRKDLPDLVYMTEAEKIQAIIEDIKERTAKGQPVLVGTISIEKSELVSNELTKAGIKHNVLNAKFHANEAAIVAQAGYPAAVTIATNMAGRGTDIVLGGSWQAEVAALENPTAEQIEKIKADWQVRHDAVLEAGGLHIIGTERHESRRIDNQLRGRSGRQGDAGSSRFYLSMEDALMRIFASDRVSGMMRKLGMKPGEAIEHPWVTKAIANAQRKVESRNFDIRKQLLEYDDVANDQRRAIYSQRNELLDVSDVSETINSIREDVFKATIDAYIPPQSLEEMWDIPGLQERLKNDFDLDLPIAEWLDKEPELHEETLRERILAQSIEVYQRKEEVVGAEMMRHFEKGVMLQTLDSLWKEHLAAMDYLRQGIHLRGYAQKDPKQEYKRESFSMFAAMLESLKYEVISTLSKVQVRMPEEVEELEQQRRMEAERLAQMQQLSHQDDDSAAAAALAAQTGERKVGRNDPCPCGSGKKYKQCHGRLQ

On to `O=S(=O)(N1CCCC1)N1CCCCC1CCc1ccccc1` (stereo not given), for which the Percent Effect in [1] was -6.97%; in assay [2] it was 0%; in assay [3] it was -0.69%; with Trypanosoma cruzi, -3.59%; in assay [4], -1.05%; in assay [5], 13%. Also, the Percent Effect in the assay filed under Homo sapiens is 25.4%; in assay [6], -3.72%; in assay [7], -4.88%; in assay [8] it was -0.676%.
Turning to `CC1CCCN(C(=O)c2cccc(CS(C)(=O)=O)c2)C1` (stereo not given), the Percent Effect in assay [1] is 0.484%; in [2] it was 15.4%; in assay [3], -22.1%; with Trypanosoma cruzi, 2.72%; in assay [4] it was -0.41%; in assay [5], 22.4%. Further, the Percent Effect is 6.02% in the assay filed under Homo sapiens, 4.31% in [6], 22.9% in [7] and 20.9% in assay [8].
In the case of `CC(NC(=O)N1CCN(c2ccc(Cl)cc2)CC1)C(=O)N1CCSCC1` (stereo not given), the Percent Effect was -6.05% in [1]; 8.11% in [2]; 0.915% in assay [3]; -2.04% with Trypanosoma cruzi; 0.35% in assay [4]; 17.8% in [5]. For the same compound, the Percent Effect in the assay listed under Homo sapiens was 13.2%; in assay [6], 5.85%; in assay [7], 12.2%; in [8], -1.19%.
With `Cc1nc(CN2CCC(N(C)Cc3noc(C4CC4)n3)C2)oc1C` (stereo not given), the Percent Effect was 0.865% in assay [1]; 18.2% in assay [2]; 0.312% in assay [3]; 1.31% in the assay on Trypanosoma cruzi; 0.205% in assay [4]; 18.8% in [5]. In addition, the Percent Effect in the assay listed under Homo sapiens is 12.6%; in assay [6] it was 12.8%; in [7], 28.2%; in assay [8], -10.9%.
`COCCOc1cccc(C(=O)N2CCCC(n3cccn3)C2)c1` (stereo not given): the Percent Effect in [1] was -3.05%; in [2] it was 2.6%; in assay [3] it was 10.5%; with Trypanosoma cruzi, -0.746%; in assay [4], -1.84%; in [5] it was 2.28%. Besides, the Percent Effect in the assay listed under Homo sapiens amounted to 7.63%; in [6], 0%; in assay [7], 4.71%; in [8], 3.61%.
Turning to `NC(=O)c1ccc(S(=O)(=O)NC(=O)COc2ccc3c(c2)CCC3)cc1`, the Percent Effect in [1] is -4.96%; in assay [2], 7.69%; in assay [3], -3.01%; in the assay with Trypanosoma cruzi, 8.54%; in assay [4], 0.82%; in assay [5], 4.01%. For the same compound, the Percent Effect in the assay filed under Homo sapiens amounted to 4.26%; in [6], 3.35%; in [7] it was 10.8%; in assay [8] it was 6.22%.
`CCc1c(C)nn(CCNC(=O)C2CCCN(C(=O)N(C)C)C2)c1C` (stereo not given): the Percent Effect in assay [1] is -6.94%; in assay [2], 5.41%; in [3] it was 6.18%; in the assay with Trypanosoma cruzi it was 2.04%; in assay [4] it was 6.64%; in [5], 7.36%. The Percent Effect turned out to be 10.5% in the assay listed under Homo sapiens, 5.85% in assay [6], 14.6% in [7] and 41.1% in [8].
Take `Cc1cncc(C(=O)N2Cc3ccccc3C3(CCN(C)CC3)C2)c1`: the Percent Effect in assay [1] is 0.817%; in assay [2] it was 1.3%; in assay [3], -5.76%; in the assay on Trypanosoma cruzi, -4.38%; in [4], 4.05%; in assay [5], 3.09%. Besides, the Percent Effect was -17% in the assay filed under Homo sapiens, -2.63% in assay [6], -15.4% in assay [7] and -3.41% in assay [8].
With `CCc1nc(CN(C)C2CCN(CCc3ccccn3)C2)no1` (stereo not given), the Percent Effect in [1] is -0.239%; in assay [2], 21.3%; in [3] it was -5.99%; in the assay on Trypanosoma cruzi it was 4.02%; in [4], -3.55%; in assay [5], 22.8%. Moreover, the Percent Effect is 12.5% in the assay listed under Homo sapiens, 6.84% in assay [6], 15.4% in [7] and -14.1% in [8].
Take `COc1ccc(C)cc1C(C)NC(=O)NCCCn1cncn1` (stereo not given): the Percent Effect is -2.2% in assay [1]; 18.7% in [2]; 1.49% in [3]; 1.81% in the assay with Trypanosoma cruzi; 1.33% in assay [4]; 13.5% in assay [5]. Further, the Percent Effect in the assay filed under Homo sapiens is 4.64%; in [6], 6.84%; in [7], 20.5%; in assay [8], -10.3%.
For the compound `CS(=O)(=O)NCc1ncn2c1CN(C(=O)CC1CCCC1)CCC2`, the Percent Effect in assay [1] was -1.59%; in assay [2], -1.3%; in [3] it was -3.12%; in the assay on Trypanosoma cruzi, -4.77%; in assay [4], -0.81%; in assay [5] it was 2.91%. The Percent Effect in the assay listed under Homo sapiens is 12.6%; in assay [6], 1.58%; in assay [7], -2.56%; in assay [8] it was -0.829%.
For `COc1ccccc1-c1noc(CN2CCCC2Cn2cccn2)n1` (stereo not given), the Percent Effect in [1] is -4.25%; in [2], -13.3%; in [3], 1.74%; in the assay on Trypanosoma cruzi, 3.01%; in assay [4], -0.444%; in assay [5] it was 14.3%. Besides, the Percent Effect in the assay listed under Homo sapiens is 1.34%; in assay [6], 1.58%; in assay [7], 0%; in assay [8], -7.06%.
